Results: PubChem BioAssay (NCATS)
Records with an inconclusive call do not appear. The source made the active and inactive calls. Calls come from the whole dose curve; as a rule, active = well fitted activation curve with a large enough effect; inconclusive = small, poorly fitted or top-dose-only effect; inactive = no such curve, though single readings can be large or run the other way.

These compounds were tested against Rap guanine nucleotide exchange factor 3 (Homo sapiens) (UniProt O95398) (assay: Confirmatory qHTS for agonist of cAMP-regulated guanine nucleotide exchange factor 3 (EPAC1) (AID 1645881;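 note: EPAC1 catalysed release of BODIPY-GDP from Rap1B seen as fluorescence loss; nearly all actives have a fitted effect of over 75% in size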)). Conditions: EPAC1 Rap1B BODIPY-GDP exchange fluorescence; series mostly up to 154 µM.
Chain of Rap guanine nucleotide exchange factor 3 (Homo sapiens) (O95398 whole entry, looked up): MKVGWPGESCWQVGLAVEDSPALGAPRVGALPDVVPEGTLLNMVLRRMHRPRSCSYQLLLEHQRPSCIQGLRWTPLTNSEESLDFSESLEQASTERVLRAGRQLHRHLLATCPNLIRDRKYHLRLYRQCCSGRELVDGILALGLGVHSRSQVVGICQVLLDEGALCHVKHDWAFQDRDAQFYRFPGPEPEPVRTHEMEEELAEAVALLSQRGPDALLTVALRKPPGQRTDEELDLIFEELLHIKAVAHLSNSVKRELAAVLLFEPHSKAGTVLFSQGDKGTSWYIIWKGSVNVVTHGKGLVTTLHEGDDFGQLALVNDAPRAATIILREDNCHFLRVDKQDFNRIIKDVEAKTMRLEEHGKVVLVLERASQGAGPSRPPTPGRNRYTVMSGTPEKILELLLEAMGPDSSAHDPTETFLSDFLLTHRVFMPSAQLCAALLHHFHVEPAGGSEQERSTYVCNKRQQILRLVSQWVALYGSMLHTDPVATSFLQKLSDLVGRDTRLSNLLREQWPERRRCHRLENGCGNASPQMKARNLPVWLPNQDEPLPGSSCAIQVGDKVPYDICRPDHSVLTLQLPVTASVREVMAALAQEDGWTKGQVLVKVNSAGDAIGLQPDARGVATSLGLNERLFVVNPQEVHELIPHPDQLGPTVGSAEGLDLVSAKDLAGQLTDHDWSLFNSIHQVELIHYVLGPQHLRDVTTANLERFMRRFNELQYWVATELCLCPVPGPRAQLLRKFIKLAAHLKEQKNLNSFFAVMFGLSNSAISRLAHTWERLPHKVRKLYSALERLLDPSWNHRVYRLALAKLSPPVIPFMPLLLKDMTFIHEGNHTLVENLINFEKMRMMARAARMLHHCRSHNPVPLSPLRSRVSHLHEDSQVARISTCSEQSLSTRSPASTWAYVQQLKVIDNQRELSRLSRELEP

Potency, inactive:
COC(=O)c1cc(Br)c(=O)n(CCC2=CCCCC2)c1, C=CCn1c(N)c(S(=O)(=O)c2cccs2)c2nc3ccccc3nc21, Cc1[nH]c2ccccc2c1/C=C/c1ccc2ccccc2n1, CCCCOC(=O)Nc1ccc(S(=O)(=O)Nc2nccs2)cc1, Cc1cc(/C=C/c2ccnc3ccccc23)ccc1N(C)C, C/C=C(\C)C(=O)OC1C(OC(=O)C2(C)OC2C)c2cc3ccc(=O)oc3cc2OC1(C)C (configuration not stated), C(=C\c1ccnc2ccccc12)/c1ccc2ccccc2n1, COc1cccc(CN(C)C(=O)c2cnn(-c3ncc4c(n3)-c3ccccc3CCC4)c2C)c1, Cc1nc(C)n(CC(=O)NCC2Cc3cc(-c4cccc(OC(F)(F)F)c4)ccc3O2)n1 (configuration not stated), CCc1ccc([C@@H]2CC=C(C(=O)O)[C@H](c3ccc(Br)cc3)N2S(=O)(=O)c2ccc(C)cc2)cc1, C[C@@H]1CCC(=O)N(CC[C@H](Oc2ccccc2)c2ccccc2)CC1, O=C(CN1Cc2ccccc2OC(c2ccsc2)C1)N1CCN(Cc2ccc3c(c2)OCO3)CC1 (configuration not stated), CCOC(=O)C1CCCN(C(=O)c2cnn(-c3nccc(-c4cc(C)sc4C)n3)c2C)C1 (configuration not stated), Cc1ccc(C)c(N2CCN(C(=O)CCc3nc(-c4ccc(Cl)cc4)no3)CC2)c1, CN1CC(O)C2=CC(=O)C(=O)C=C21 (configuration not stated), Cn1c(O)c(N=NC(=O)c2ccccc2O)c2ccccc21, COc1ccc(C(=O)c2ccc(Br)cc2)c2ccccc12
